# Many of the other results were omitted from the sample, so hits are more common in it than they were.
# IDE exosite inh: exo-site inhibitors of human insulin-degrading enzyme. purified IDE, FL-6b probe fluorescence polarization; hits give low values. P14735. hit rate 6.3% among 17,000. z-score at 20 µM;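 active = z-score of -3 or lower, meaning strong loss of probe binding signal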;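 also: His-tagged human IDE residues 42-1019 made in E. coli with 30 nM FL-6b probe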
# Target sequence (P14735 42-1019 limits assumed): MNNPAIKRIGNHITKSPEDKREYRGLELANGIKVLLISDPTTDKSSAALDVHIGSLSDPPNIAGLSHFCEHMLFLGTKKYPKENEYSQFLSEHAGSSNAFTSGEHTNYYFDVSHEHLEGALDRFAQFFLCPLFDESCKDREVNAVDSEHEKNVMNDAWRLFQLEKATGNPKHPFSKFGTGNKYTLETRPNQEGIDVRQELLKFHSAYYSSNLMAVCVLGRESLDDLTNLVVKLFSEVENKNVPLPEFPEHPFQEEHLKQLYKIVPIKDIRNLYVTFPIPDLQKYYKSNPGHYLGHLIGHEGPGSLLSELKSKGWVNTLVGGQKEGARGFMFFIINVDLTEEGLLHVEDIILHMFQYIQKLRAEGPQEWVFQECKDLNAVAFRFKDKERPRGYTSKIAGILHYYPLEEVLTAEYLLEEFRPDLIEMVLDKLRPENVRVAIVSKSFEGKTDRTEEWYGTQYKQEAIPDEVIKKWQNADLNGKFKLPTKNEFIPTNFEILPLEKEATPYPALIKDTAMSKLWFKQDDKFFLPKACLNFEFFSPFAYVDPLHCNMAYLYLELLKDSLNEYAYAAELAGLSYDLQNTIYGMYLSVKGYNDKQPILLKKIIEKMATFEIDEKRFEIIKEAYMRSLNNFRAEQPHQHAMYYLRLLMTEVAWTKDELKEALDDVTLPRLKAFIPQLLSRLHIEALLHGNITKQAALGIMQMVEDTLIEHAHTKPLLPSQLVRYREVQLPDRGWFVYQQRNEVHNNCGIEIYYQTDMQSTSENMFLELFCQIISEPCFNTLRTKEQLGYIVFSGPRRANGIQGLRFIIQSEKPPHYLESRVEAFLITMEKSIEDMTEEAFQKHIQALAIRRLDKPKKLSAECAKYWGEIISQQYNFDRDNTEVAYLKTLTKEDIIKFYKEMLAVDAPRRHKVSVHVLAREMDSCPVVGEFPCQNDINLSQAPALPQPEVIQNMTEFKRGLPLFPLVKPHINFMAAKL
# * hit, by the source's call.
SMILES,IDE exosite inh
COc1ccccc1C#Cc1ccc([C@H]2[C@@H](C#N)N(C(=O)C3CCCCC3)[C@H]2CO)cc1,-1.64
N#Cc1cccc(-c2ccc(C3[C@@H]4CN(Cc5ccccc5)C[C@H]3N4)cc2)c1 (stereo partly drawn),1.13
COCC(=O)N1CCCCN2[C@H](CO)[C@@H](c3ccc(-c4ccc(C)cc4)cc3)[C@@H]2C1,1.22
O=C(c1ccc2c(c1)OCO2)N1CC(=O)N2[C@H](C1)[C@H](c1ccc(C#Cc3ccccc3)cc1)[C@@H]2CO,-3.48*
COCC(=O)N1[C@H](C#N)[C@H](c2ccc(-c3cccc(F)c3)cc2)[C@@H]1CO,1.24
Cc1ccc(-c2ccc([C@H]3[C@@H](CO)N4C(=O)CN(C(=O)Cc5ccccn5)C[C@@H]34)cc2)cc1,-1.27
COc1ccc(C#Cc2ccc([C@H]3[C@@H](CO)N4CCCCN(C(=O)Nc5ccccc5)C[C@@H]34)cc2)cc1,0.819
COCC(=O)N1[C@H](C#N)[C@H](c2ccc(-c3cccnc3)cc2)[C@@H]1CO,2.48
O=C(Cc1ccccc1)N1CC(=O)N2[C@H](C1)[C@@H](c1ccc(C#Cc3ccccc3)cc1)[C@@H]2CO,-2.85
COc1ccc(NC(=O)N2CC(=O)N3[C@H](CO)[C@H](c4ccc(/C=C/c5ccccc5)cc4)[C@@H]3C2)cc1,-1.18
COc1ccc2c3c([nH]c2c1)[C@H](CO)NCC31CN(Cc2cc(F)ccc2F)C1,-0.0423
CC(=O)N1CCCCN2[C@H](C1)[C@H](c1ccc(-c3ccncc3)cc1)[C@@H]2CO,4.06
CC(C)NC(=O)N1[C@H](CO)[C@@H](c2ccccc2)[C@@H]1CN(C)C(=O)c1ccncc1,3.04
OC[C@H]1[C@@H](c2ccc(/C=C/c3ccccc3)cc2)[C@@H]2CN(Cc3ccncc3)CCCCN12,-7.94*
CCS(=O)(=O)NCC[C@H]1CC[C@H](NS(=O)(=O)c2ccccc2C)[C@H](CO)O1,1.98
COc1cccc(C#Cc2ccc([C@@H]3[C@H](C#N)N(C(=O)C4CC4)[C@H]3CO)cc2)c1,-0.131
OC[C@@H]1[C@@H](c2ccc(-c3ccc(F)cc3)cc2)[C@@H]2CN(Cc3cccnc3)CCCCN12,1.18
O=C(Cc1ccccc1)N1CC(=O)N2[C@H](CO)[C@@H](c3ccc(C#Cc4ccccc4)cc3)[C@@H]2C1,-0.472
O=C(c1cnccn1)N1CC(=O)N2[C@@H](CO)[C@H](c3ccc(C4=CCCCC4)cc3)[C@@H]2C1,-1.6
C[C@H](CO)N1C[C@H](C)[C@@H](CN(C)C(=O)[C@@H](Cc2ccccc2)N(C)C)OCc2ccccc2-c2c(n(C)c3ccccc23)C1=O,-0.184
N#C[C@@H]1[C@@H](c2ccc(-c3ccccc3F)cc2)[C@H](CO)N1C(=O)C1CC1,-3.11*
CN(C[C@@H]1[C@@H](c2ccccc2)[C@H](CO)N1CC1CC1)C(=O)c1cccc(F)c1,1.7
CC(=O)N1CCCCN2[C@@H](CO)[C@H](c3ccc(Br)cc3)[C@@H]2C1,3.45
O=C(c1cccnc1)N1CC(=O)N2[C@H](CO)[C@H](c3ccc(/C=C/c4ccccc4)cc3)[C@@H]2C1,-10.3*
COc1ccc(C[C@@H]2CCn3cc(nn3)COC[C@H](c3ccccc3)NC2=O)cc1,-0.389
SMILES,IDE exosite inh
O=C(Nc1cc(F)ccc1F)N1CC(=O)N2[C@H](CO)[C@H](c3ccc(-c4ccc(F)cc4)cc3)[C@@H]2C1,1.6
COCC(=O)N1CC2(CCN(C(=O)c3cccnc3)CC2)c2c([nH]c3cc(OC)ccc23)[C@@H]1CO,-0.117
COc1cccc(NC(=O)Nc2ccc3c(c2)C(=O)N(C)C[C@H](OC)[C@@H](C)CN[C@H](C)CO3)c1,-1.24
O=C(c1ccccc1)N1CC(=O)N2[C@@H](CO)[C@H](c3ccc(/C=C/c4ccccc4)cc3)[C@@H]2C1,-3.39*
O=C(c1ccccc1)N(CC1CCC1)C[C@@H]1N[C@H](CO)[C@@H]1c1ccccc1,-0.998
O=C(c1ccc(F)cc1)N1CC(=O)N2[C@H](CO)[C@H](c3ccc(/C=C/c4ccccc4)cc3)[C@@H]2C1,1.23
O=C1CN(S(=O)(=O)Cc2ccccc2)C[C@@H]2[C@@H](c3ccc(C#Cc4cccnc4)cc3)[C@@H](CO)N12,0.799
COCC(=O)N1CC(=O)N2[C@@H](CO)[C@@H](c3ccc(C#CCc4ccccc4)cc3)[C@@H]2C1,-4.74*
COc1ccccc1-c1ccc([C@@H]2[C@H](C#N)N(C(=O)C3CCC3)[C@H]2CO)cc1,-1.46
CC(C)(C)[S@](=O)N1Cc2cc(C(=O)NCC(F)(F)F)nc(-c3cccc(-c4cccc(F)c4)c3)c2[C@@H]1CCO,-0.591
Cc1ccccc1-c1ccc([C@@H]2[C@@H](CO)N3CCCCN(S(C)(=O)=O)C[C@@H]23)cc1,-17.9*
O=C(CC1CC1)N1CC(=O)N2[C@@H](CO)[C@@H](c3ccc(-c4cccnc4)cc3)[C@@H]2C1,-1.45
CCC(=O)N1CC(=O)N2[C@H](CO)[C@H](c3ccc(C#CCc4ccccc4)cc3)[C@H]2C1,-3.56*
C/C=C/c1ccccc1[C@H]1[C@@H](C#N)N(C(=O)CN2CCOCC2)[C@@H]1CO,0.206
CCN(C[C@H]1N[C@H](CO)[C@H]1c1ccc(-c2cccc(F)c2)cc1)C(=O)COC,-0.537
O=C1CN(Cc2ccccc2)C[C@@H]2[C@@H](c3ccc(-c4ccccc4F)cc3)[C@@H](CO)N12,-4.72*
COc1ccccc1NC(=O)N1CCCCN2[C@H](CO)[C@H](c3ccc(-c4cccc(C)c4)cc3)[C@H]2C1,-1.49
C/C=C/c1ccc([C@H]2[C@H](CO)N3C(=O)CN(C(=O)c4cnccn4)C[C@@H]23)cc1,3.67
O=C(CN1CCOCC1)N1CCCCN2[C@H](CO)[C@H](c3ccc(-c4ccccc4)cc3)[C@H]2C1,-2.11
O=C(CC1CC1)N1CC(=O)N2[C@@H](CO)[C@H](c3ccc(-c4ccccc4)cc3)[C@@H]2C1,-0.595
CC(=O)N1[C@H](CO)[C@H](c2ccc(-c3cccnc3)cc2)[C@H]1CNC(=O)C1CC1,1.02
CC(C)NC(=O)N1[C@@H]2CNC[C@H]1C2c1ccc(-c2ccc(C#N)cc2)cc1 (stereo partly drawn),3.92
COc1cccc(C#Cc2ccc([C@@H]3[C@@H](CO)N(C(=O)C4CCOCC4)[C@H]3C#N)cc2)c1,-1.05
O=C(CN1CCOCC1)N1CCCCN2[C@H](CO)[C@@H](c3ccc(Br)cc3)[C@H]2C1,-0.735
N#C[C@H]1[C@H](c2ccc(C#Cc3ccccc3F)cc2)[C@@H](CO)N1C(=O)c1cccnc1,-5.46*
O=C(CC1CC1)N1CC(=O)N2[C@H](C1)[C@H](c1ccc(C#Cc3ccc(F)cc3)cc1)[C@@H]2CO,-1.67
N#C[C@@H]1[C@H](c2ccccc2)[C@H](CO)N1C(=O)Cc1ccccn1,-0.971
COc1ccc2c3c(n(C)c2c1)[C@H](CO)N(C(=O)Cc1ccccn1)CC31CN(CC2CCCCC2)C1,1.11
O=C(c1cccc(F)c1)N1CC(=O)N2[C@H](CO)[C@@H](c3ccc(C#Cc4ccc(F)cc4)cc3)[C@H]2C1,2.08
N#C[C@@H]1[C@@H](c2ccccc2)[C@H](CO)N1S(=O)(=O)c1ccc(-c2ccccc2)cc1,1.78
